According to PubChem BioAssay AID1159580 (chemical genetic matrix, 2015):
The whole screen tested about 5,500 compounds, of which about 2,000 (36%) were called active. About 18% were inconclusive and are not listed. Rule as the data show it: active = normalized growth mostly below about 0.91 (no sharp cut-off); inconclusive = no clear call, values can overlap the other calls; inactive = mostly above about 0.92. The list shows a part of the results.

Assay: chemical genetic growth profiling, strain panel (AID 1159580);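 also: tested at 20 µM; growth read once vehicle control cultures reached saturation at 30 °C; 1 = growth at the plate median or of vehicle wells; lower values mean less growth of the strain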
Conditions: growth OD
[1] = S. cerevisiae deletion strains, locus YAL013W, strain DEP1, hits give low values
[2] = S. cerevisiae deletion strains, locus YBR229C, strain ROT2, hits give low values
[3] = S. cerevisiae deletion strains, locus YDL101C, strain DUN1, hits give low values
[4] = S. cerevisiae deletion strains, locus YDR150W, strain NUM1, hits give low values
[5] = S. cerevisiae deletion strains, locus YEL061C, strain CIN8, hits give low values
[6] = S. cerevisiae deletion strains, locus YGR078C, strain PAC10, hits give low values
[7] = S. cerevisiae deletion strains, locus YHR030C, strain SLT2, hits give low values
[8] = S. cerevisiae deletion strains, locus YHR087W, strain rtc3, hits give low values
[9] = S. cerevisiae deletion strains, locus YJL187C, strain SWE1, hits give low values
[10] = S. cerevisiae deletion strains, locus YJR043C, strain POL32, hits give low values
[11] = S. cerevisiae deletion strains, locus YJR075W, strain HOC1, hits give low values
[12] = S. cerevisiae deletion strains, locus YKL190W, strain CNB1, hits give low values
[13] = S. cerevisiae deletion strains, locus YLR039C, strain RIC1, hits give low values
[14] = S. cerevisiae deletion strains, locus YLR058C, strain SHM2 (second series), hits give low values
[15] = S. cerevisiae deletion strains, locus YLR085C, strain ARP6, hits give low values
[16] = S. cerevisiae deletion strains, locus YLR262C, strain YPT6, hits give low values
[17] = S. cerevisiae deletion strains, locus YML094W, strain GIM5, hits give low values
[18] = S. cerevisiae deletion strains, locus YMR219W, strain ESC1, hits give low values
[19] = S. cerevisiae deletion strains, locus YMR263W, strain SAP30, hits give low values
[20] = S. cerevisiae deletion strains, locus YNL128W, strain TEP1, hits give low values
[21] = S. cerevisiae deletion strains, locus YNL153C, strain GIM3, hits give low values
[22] = S. cerevisiae deletion strains, locus YNL298W, strain CLA4 (second series), hits give low values
[23] = S. cerevisiae deletion strains, locus YNL322C, strain KRE1, hits give low values
[24] = S. cerevisiae deletion strains, locus YNR030W, strain Alg12, hits give low values
[25] = S. cerevisiae deletion strains, locus YPL055C, strain LGE1, hits give low values
[26] = S. cerevisiae deletion strains, locus YPL241C, strain CIN2, hits give low values
[27] = S. cerevisiae deletion strains, locus YPR135W, strain CTF4, hits give low values

Measured: normalized growth

Nc1ccccc1C(=O)NCCc1ccc(Cl)cc1
active: [9] 0.928 | [11] 0.888
inactive: [1] 0.979 | [2] 0.949 | [3] 0.987 | S. cerevisiae deletion strains, locus YDL134C, strain PPH21, hits give low values 0.949 | [4] 0.916 | [5] 0.956 | [6] 0.97 | [7] 0.773 | [8] 0.927 | [10] 0.964 | [12] 0.947 | [13] 0.969 | [14] 0.961 | [15] 0.832 | [16] 0.908 | [17] 0.938 | [18] 0.962 | [19] 0.997 | [20] 0.993 | [21] 0.974 | [22] 0.939 | [23] 0.963 | [24] 0.942 | [25] 1.08 | [26] 0.902 | [27] 0.767

COc1ccc(CCNC(=O)c2ccccc2Cl)cc1OC
inactive: [1] 0.993 | [2] 0.987 | [3] 1 | [4] 0.991 | [5] 0.968 | [6] 1 | S. cerevisiae deletion strains, locus YGR229C, strain SMI1, hits give low values 0.988 | [7] 1.01 | [8] 0.97 | [9] 0.984 | [10] 1 | [11] 0.994 | [12] 0.997 | [13] 1.03 | [14] 1 | [15] 0.973 | [16] 1.02 | [17] 0.993 | [18] 0.981 | [19] 0.993 | [20] 0.983 | [21] 0.988 | [22] 1.01 | [23] 1.01 | [24] 1.03 | [25] 0.976 | [26] 1.02 | [27] 1.06 | S. cerevisiae strains, strain wild type, hits give low values 1.01
